# Measurements taken from paper PMC9911399, “Two distinct binding modes provide the RNA-binding protein RbFox with extraordinary sequence specificity”.
# Substitutions are numbered along the chain they refer to; changes in the protein carry UniProt numbers. In all, about 16,000 sequences were measured (“ka relative to ugcaugu”: median about 0.096, highest 2% from about 0.35 on). The entries come from a sample that favours the highest values as a whole.
# T1: RBFOX1 RRM RbFoxmut (Fox-RRM*) (Homo sapiens, UniProt Q9NWB1 109-208, R118D;E147R;N151S;E152T)
# T1 sequence: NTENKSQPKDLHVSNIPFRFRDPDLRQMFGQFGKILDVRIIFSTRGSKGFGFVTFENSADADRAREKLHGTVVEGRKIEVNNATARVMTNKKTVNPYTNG
# B1: GCCAUCG (DNA:RNA)
# RNA: GGGAGACCGGAAUUCAGAUUGUCCGCCAUCGUUAAAUCCCGUCGUAGCCACCA
# DNA 1: CAATCTGAATTCCGGTCTCCC
# DNA 2: TGGTGGCTACGACGGGATT
# B2: GUCAUAC (DNA:RNA)
# RNA: B1 RNA with C26U, C30A, G31C
# DNA 1: CAATCTGAATTCCGGTCTCCC
# DNA 2: TGGTGGCTACGACGGGATT
# B3: AUUUCGA (DNA:RNA)
# RNA: GGGAGACCGGAAUUCAGAUUGUCCAUUUCGAUUAAAUCCCGUCGUAGCCACCA
# DNA 1: CAATCTGAATTCCGGTCTCCC
# DNA 2: TGGTGGCTACGACGGGATT
# B4: AAACAAG (DNA:RNA)
# RNA: B3 RNA with U26A, U27A, U28C, C29A, G30A, A31G
# DNA 1: CAATCTGAATTCCGGTCTCCC
# DNA 2: TGGTGGCTACGACGGGATT
# B5: UAAUACC (DNA:RNA)
# RNA: B3 RNA with A25U, U26A, U27A, C29A, G30C, A31C
# DNA 1: CAATCTGAATTCCGGTCTCCC
# DNA 2: TGGTGGCTACGACGGGATT
# B6: AGCUAUA (DNA:RNA)
# RNA: B3 RNA with U26G, U27C, C29A, G30U
# DNA 1: CAATCTGAATTCCGGTCTCCC
# DNA 2: TGGTGGCTACGACGGGATT
# B7: AGUGGCA (DNA:RNA)
# RNA: B3 RNA with U26G, U28G, C29G, G30C
# DNA 1: CAATCTGAATTCCGGTCTCCC
# DNA 2: TGGTGGCTACGACGGGATT
# B8: CAAAUUG (DNA:RNA)
# RNA: B1 RNA with G25C, C26A, C27A, C30U
# DNA 1: CAATCTGAATTCCGGTCTCCC
# DNA 2: TGGTGGCTACGACGGGATT
# B9: GCGGGUG (DNA:RNA)
# RNA: B1 RNA with C27G, A28G, U29G, C30U
# DNA 1: CAATCTGAATTCCGGTCTCCC
# DNA 2: TGGTGGCTACGACGGGATT
# B10: GGGUGUC (DNA:RNA)
# RNA: B3 RNA with A25G, U26G, U27G, C29G, G30U, A31C
# DNA 1: CAATCTGAATTCCGGTCTCCC
# DNA 2: TGGTGGCTACGACGGGATT
# B11: GGGUGUG (DNA:RNA)
# RNA: B1 RNA with C26G, C27G, A28U, U29G, C30U
# DNA 1: CAATCTGAATTCCGGTCTCCC
# DNA 2: TGGTGGCTACGACGGGATT
# B12: GGGGGUC (DNA:RNA)
# RNA: B1 RNA with C26G, C27G, A28G, U29G, C30U, G31C
# DNA 1: CAATCTGAATTCCGGTCTCCC
# DNA 2: TGGTGGCTACGACGGGATT
# B13: GGGGGUG (DNA:RNA)
# RNA: B1 RNA with C26G, C27G, A28G, U29G, C30U
# DNA 1: CAATCTGAATTCCGGTCTCCC
# DNA 2: TGGTGGCTACGACGGGATT
# B14: CCGGGUG (DNA:RNA)
# RNA: B1 RNA with G25C, C27G, A28G, U29G, C30U
# DNA 1: CAATCTGAATTCCGGTCTCCC
# DNA 2: TGGTGGCTACGACGGGATT
# B15: GGUCUGG (DNA:RNA)
# RNA: B1 RNA with C26G, C27U, A28C, C30G
# DNA 1: CAATCTGAATTCCGGTCTCCC
# DNA 2: TGGTGGCTACGACGGGATT
# B16: ACUUCCA (DNA:RNA)
# RNA: B3 RNA with U26C, G30C
# DNA 1: CAATCTGAATTCCGGTCTCCC
# DNA 2: TGGTGGCTACGACGGGATT
# B17: CCAGGGC (DNA:RNA)
# RNA: B3 RNA with A25C, U26C, U27A, U28G, C29G, A31C
# DNA 1: CAATCTGAATTCCGGTCTCCC
# DNA 2: TGGTGGCTACGACGGGATT
# B18: AGUUAUG (DNA:RNA)
# RNA: B3 RNA with U26G, C29A, G30U, A31G
# DNA 1: CAATCTGAATTCCGGTCTCCC
# DNA 2: TGGTGGCTACGACGGGATT
# B19: ACCUUAA (DNA:RNA)
# RNA: B3 RNA with U26C, U27C, C29U, G30A
# DNA 1: CAATCTGAATTCCGGTCTCCC
# DNA 2: TGGTGGCTACGACGGGATT
# B20: CCCGCAU (DNA:RNA)
# RNA: B1 RNA with G25C, A28G, U29C, C30A, G31U
# DNA 1: CAATCTGAATTCCGGTCTCCC
# DNA 2: TGGTGGCTACGACGGGATT
# B21: CUUCACC (DNA:RNA)
# RNA: B3 RNA with A25C, U28C, C29A, G30C, A31C
# DNA 1: CAATCTGAATTCCGGTCTCCC
# DNA 2: TGGTGGCTACGACGGGATT
# B22: CGAGUAU (DNA:RNA)
# RNA: B1 RNA with G25C, C26G, C27A, A28G, C30A, G31U
# DNA 1: CAATCTGAATTCCGGTCTCCC
# DNA 2: TGGTGGCTACGACGGGATT
# B23: UGGUUUU (DNA:RNA)
# RNA: B3 RNA with A25U, U26G, U27G, C29U, G30U, A31U
# DNA 1: CAATCTGAATTCCGGTCTCCC
# DNA 2: TGGTGGCTACGACGGGATT
# B24: UGGUGGU (DNA:RNA)
# RNA: B3 RNA with A25U, U26G, U27G, C29G, A31U
# DNA 1: CAATCTGAATTCCGGTCTCCC
# DNA 2: TGGTGGCTACGACGGGATT
# B25: GUCCUGG (DNA:RNA)
# RNA: B1 RNA with C26U, A28C, C30G
# DNA 1: CAATCTGAATTCCGGTCTCCC
# DNA 2: TGGTGGCTACGACGGGATT
# B26: UGUUUGG (DNA:RNA)
# RNA: B3 RNA with A25U, U26G, C29U, A31G
# DNA 1: CAATCTGAATTCCGGTCTCCC
# DNA 2: TGGTGGCTACGACGGGATT
# B27: CUGGUUG (DNA:RNA)
# RNA: B1 RNA with G25C, C26U, C27G, A28G, C30U
# DNA 1: CAATCTGAATTCCGGTCTCCC
# DNA 2: TGGTGGCTACGACGGGATT
# B28: UGGUUUG (DNA:RNA)
# RNA: B1 RNA with G25U, C26G, C27G, A28U, C30U
# DNA 1: CAATCTGAATTCCGGTCTCCC
# DNA 2: TGGTGGCTACGACGGGATT
# B29: UGGUUGG (DNA:RNA)
# RNA: B3 RNA with A25U, U26G, U27G, C29U, A31G
# DNA 1: CAATCTGAATTCCGGTCTCCC
# DNA 2: TGGTGGCTACGACGGGATT
# B30: UGGUUCG (DNA:RNA)
# RNA: B1 RNA with G25U, C26G, C27G, A28U
# DNA 1: CAATCTGAATTCCGGTCTCCC
# DNA 2: TGGTGGCTACGACGGGATT
# B31: UGGUUUC (DNA:RNA)
# RNA: B3 RNA with A25U, U26G, U27G, C29U, G30U, A31C
# DNA 1: CAATCTGAATTCCGGTCTCCC
# DNA 2: TGGTGGCTACGACGGGATT
# B32: UGGUUGU (DNA:RNA)
# RNA: B3 RNA with A25U, U26G, U27G, C29U, A31U
# DNA 1: CAATCTGAATTCCGGTCTCCC
# DNA 2: TGGTGGCTACGACGGGATT
# B33: UGGUUCC (DNA:RNA)
# RNA: B1 RNA with G25U, C26G, C27G, A28U, G31C
# DNA 1: CAATCTGAATTCCGGTCTCCC
# DNA 2: TGGTGGCTACGACGGGATT
# B34: CCCCUGG (DNA:RNA)
# RNA: B1 RNA with G25C, A28C, C30G
# DNA 1: CAATCTGAATTCCGGTCTCCC
# DNA 2: TGGTGGCTACGACGGGATT
# Molecular target: T1, RBFOX1 RRM RbFoxmut (Fox-RRM*)
# Experiment: EMSA; HiTS-Eq, 1 nM pool, 10 min; buffer printed only for the single-RNA assays: 10 mM Tris pH 7.5, 150 mM NaCl, 3.4 mM EDTA, 0.001% NP-40, 30 C
# Details: tags: His6 N-terminal (pET28a); label: 5' 32P
# Summary of the method: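 A pool of RNA with 7 randomized nucleotides, 5′-radiolabelled and with DNA-annealed flanks, was equilibrated at 1 nM for 10 min in 50 µL with purified RbFox RRM, wild type or mutant, across increasing protein concentrations. Free RNA was separated by 8% native PAGE, excised, reverse-transcribed, barcoded by PCR and sequenced. Relative association constants were obtained from read-count changes of each RNA species versus the control reaction and normalised to the cognate motif.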
row,Binder,binding signal
1,B1,0.0927 KA relative to UGCAUGU
2,B2,0.1 KA relative to UGCAUGU
3,B3,0.114 KA relative to UGCAUGU
4,B4,0.0927 KA relative to UGCAUGU
5,B5,0.0785 KA relative to UGCAUGU
6,B6,0.14 KA relative to UGCAUGU
7,B7,0.144 KA relative to UGCAUGU
8,B8,0.117 KA relative to UGCAUGU
9,B9,0.194 KA relative to UGCAUGU
10,B10,0.368 KA relative to UGCAUGU
11,B11,0.441 KA relative to UGCAUGU
12,B12,0.201 KA relative to UGCAUGU
13,B13,0.289 KA relative to UGCAUGU
14,B14,0.163 KA relative to UGCAUGU
15,B15,0.153 KA relative to UGCAUGU
16,B16,0.0542 KA relative to UGCAUGU
17,B17,0.102 KA relative to UGCAUGU

row,Binder,binding signal
1,B18,0.28 KA relative to UGCAUGU
2,B19,0.129 KA relative to UGCAUGU
3,B20,0.0703 KA relative to UGCAUGU
4,B21,0.0684 KA relative to UGCAUGU
5,B22,0.143 KA relative to UGCAUGU
6,B23,0.0956 KA relative to UGCAUGU
7,B24,0.161 KA relative to UGCAUGU
8,B25,0.075 KA relative to UGCAUGU
9,B26,0.302 KA relative to UGCAUGU
10,B27,0.458 KA relative to UGCAUGU
11,B28,0.874 KA relative to UGCAUGU
12,B29,0.309 KA relative to UGCAUGU
13,B30,0.492 KA relative to UGCAUGU
14,B31,0.183 KA relative to UGCAUGU
15,B32,0.396 KA relative to UGCAUGU
16,B33,0.157 KA relative to UGCAUGU
17,B34,0.0629 KA relative to UGCAUGU
